The source of these data is ChEMBL document CHEMBL1201862, “PubChem BioAssay data set” (2004).

Hit rate of the full screen: of about 400,000 compounds, about 2,100 (0.53%) were called active. About 14% were inconclusive and are not listed. This is one part of a sample in which actives are shown more often than they occur. The rule behind the calls is not given here.

Chain of Ataxin-2 (Homo sapiens) (Q99700 whole entry): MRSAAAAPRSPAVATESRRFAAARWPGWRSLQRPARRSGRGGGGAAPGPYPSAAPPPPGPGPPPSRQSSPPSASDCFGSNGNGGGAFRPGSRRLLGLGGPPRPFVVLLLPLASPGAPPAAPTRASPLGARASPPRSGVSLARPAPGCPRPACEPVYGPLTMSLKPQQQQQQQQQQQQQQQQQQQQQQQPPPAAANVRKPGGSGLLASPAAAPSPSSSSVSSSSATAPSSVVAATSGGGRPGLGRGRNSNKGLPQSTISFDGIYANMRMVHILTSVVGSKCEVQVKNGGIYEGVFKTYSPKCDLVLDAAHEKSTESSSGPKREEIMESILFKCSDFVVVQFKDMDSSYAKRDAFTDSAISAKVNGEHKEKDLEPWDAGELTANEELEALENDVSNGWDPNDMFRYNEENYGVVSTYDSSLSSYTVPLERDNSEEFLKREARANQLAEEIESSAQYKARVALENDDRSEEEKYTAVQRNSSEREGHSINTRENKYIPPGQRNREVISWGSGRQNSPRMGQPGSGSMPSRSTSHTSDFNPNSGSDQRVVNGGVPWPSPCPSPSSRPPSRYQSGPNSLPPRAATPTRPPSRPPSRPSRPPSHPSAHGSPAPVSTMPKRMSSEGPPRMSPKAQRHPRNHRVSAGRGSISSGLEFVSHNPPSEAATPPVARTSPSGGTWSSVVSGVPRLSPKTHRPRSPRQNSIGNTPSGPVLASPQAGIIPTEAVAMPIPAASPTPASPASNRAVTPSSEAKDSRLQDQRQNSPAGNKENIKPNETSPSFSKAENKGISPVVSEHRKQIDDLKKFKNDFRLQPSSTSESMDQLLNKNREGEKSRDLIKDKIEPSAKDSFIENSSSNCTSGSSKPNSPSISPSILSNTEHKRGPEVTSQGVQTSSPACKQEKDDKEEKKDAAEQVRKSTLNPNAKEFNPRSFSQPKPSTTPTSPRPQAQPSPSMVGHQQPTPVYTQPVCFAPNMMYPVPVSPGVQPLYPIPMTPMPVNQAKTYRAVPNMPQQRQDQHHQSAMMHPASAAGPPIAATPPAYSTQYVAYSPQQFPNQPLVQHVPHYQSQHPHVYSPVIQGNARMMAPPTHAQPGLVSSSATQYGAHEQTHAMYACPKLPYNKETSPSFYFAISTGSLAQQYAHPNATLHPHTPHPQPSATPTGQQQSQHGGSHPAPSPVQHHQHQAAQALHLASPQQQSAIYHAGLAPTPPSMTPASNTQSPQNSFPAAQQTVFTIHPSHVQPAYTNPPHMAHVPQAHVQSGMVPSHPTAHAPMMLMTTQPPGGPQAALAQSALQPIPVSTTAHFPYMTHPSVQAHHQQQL

The experiment concerns the target Ataxin-2 (Homo sapiens) (UniProt Q99700). The experiment is described as follows: qHTS for Inhibitors of ATXN expression. The class given is functional. In general terms: qHTS replaces the single test concentration by a dilution series.
In the case of `CCOC(=O)c1ccc(NS(=O)(=O)c2c(C)n(C)c(=O)n(C)c2=O)cc1`, the Potency result was “inactive”. Take `COc1cc(O)c(C(=O)/C=C/c2ccccc2)c(OC)c1`: the Potency was 35.5 µM (active). The entry for `CC(C)(C)c1ccc(OCC(=O)Nc2cccc(S(=O)(=O)NC3=NCCCCC3)c2)cc1` is “inactive”. The figure for `COc1ccc(CCNC(=O)CCCn2c(=O)c3ccccc3n(CC(=O)Nc3ccc(C)cc3Cl)c2=O)cc1OC` is 20 µM (active); for `COc1ccc(C2C=C(c3ccccc3)Nc3nc(NC(C)=O)nn32)cc1` (stereo not drawn) it is “inactive”; for `N#Cc1sc2nc(-c3cccs3)cc(-c3ccccc3)c2c1N` it is “inactive”. Turning to `O=C(NCc1nc2ccccc2[nH]1)C1=C[C@@H](c2ccc(Br)cc2)C[C@@H](OCCCCO)O1`, the Potency is 31.6 µM (active). In the case of `Cc1c(CN2CCC(CO)(Cc3cccc(C(F)(F)F)c3)CC2)c2ccccc2n1C`, the Potency is 39.8 µM (active). Turning to `N#Cc1ccccc1Cn1cc(/C=N/Nc2ccc([N+](=O)[O-])cn2)c2ccccc21`, the Potency entry is “inactive”. Take `Cc1cccc(-n2cnc(C(=O)N3CCN(C)CC3)c2)n1`: the Potency result was “inactive”. For `COc1ccc(C(CCN2CCCC(C)C2)c2c(OC)cc(OC)c3c(-c4ccccc4)cc(=O)oc23)cc1` (stereo not drawn), the Potency was 31.6 µM (active). The entry for `CN(C)/C=N/C(=S)Nc1cc(Cl)cc(Cl)c1` is “inactive”. `CCN(C(=O)CSc1nc2n[nH]c(C)c2c(=N)n1-c1cccc(OC)c1)c1cccc(C)c1`: the Potency is 22.4 µM (active).

Consider `Cc1c(CC(=O)N2CCN(C(=O)C3COc4ccccc4O3)CC2)c(=O)oc2cc(O)cc(O)c12` (stereo not drawn), for which the Potency entry is “inactive”. The entry for `Cc1cccc(/N=c2\oc3cc(O)ccc3cc2C(N)=O)c1` is “inactive”. As for `Cc1cs/c(=N\c2cccnc2)n1Cc1ccco1`, the Potency result is “inactive”. Take `O=Cc1ccc(O)c2ncccc12`: the Potency result was “inactive”. As for `Cc1cccc(C)c1NC(=O)Cn1nnc(-c2ccc(N3CCOCC3)cc2)n1`, the Potency was 39.8 µM (active). Turning to `Cc1nc2c(OCc3ccc(OC(F)F)cc3)cccn2c1N(C)C(=O)CCC1CCCC1`, the Potency was 39.8 µM (active). Regarding `CC1CCCC(C)N1C(=O)COC(=O)C12CC3CC(CC(Cl)(C3)C1)C2` (stereo not drawn), the Potency entry was “inactive”. `Cc1ccc(N2C(=O)/C(=C\Nc3ccccc3-c3nnc(S)nc3O)c3ccccc3C2=O)c(C)c1`: the Potency was 17.8 µM (active).

Consider `CCNC(=S)N1CCN(CCNC=C2C(=O)CC(C)(C)CC2=O)CC1`, for which the Potency result is “inactive”. On to `O=C(COC(=O)c1ccc(C(F)(F)F)cc1)NC(=O)NC1CCCC1`, for which the Potency result was “inactive”. With `Cc1ccc2[nH]c(CSc3nc(C)cc(C)c3C#N)nc2c1`, the Potency result is “inactive”. Consider `Cn1cc(/C=N\O)nc2c(=O)n(-c3ccccc3)c(=O)nc1-2`, for which the Potency result was “inactive”. The entry for `O=C(O)c1ccn2c(C(=O)c3ccc(Cl)cc3)c(-c3ccccc3)cc2c1` is “inactive”; for `O=C(c1cc2cc(Br)ccc2s1)N1CCOCC1` it is “inactive”; for `O=C(Cc1csc(N2CCOCC2)n1)N/N=C/c1ccccc1C(=O)O` it is “inactive”. As for `N=C(N)N/N=C(\c1ccc(F)cc1)c1ccc(C(F)(F)F)cc1`, the Potency is 5.97 µM (active). The entry for `O=C1NC(c2ccco2)Nc2sc3c(c21)CCN(Cc1ccccc1)C3` (stereo not drawn) is “inactive”; for `CCOCCCn1c(=N)c(C(=O)NC(C)c2ccccc2)cc2c(=O)n3cccc(C)c3nc21` (stereo not drawn) it is “inactive”.

Take `C/C(=N\NC(=O)COc1ccccc1-c1ccccc1)c1ccccn1`: the Potency was 6.7 µM (active). For the molecule `COc1cccc(C2=CC(c3ccccc3F)n3ncc(C(=O)Nc4ccc(F)cc4)c3N2)c1` (stereo not drawn), the Potency result was “inactive”. The figure for `COc1ccccc1Cc1c(C2CCCCC2)nc2ccc(C)cn12` is 20 µM (active); for `COc1ccc(/C=N/n2c(S)nnc2COc2ccccc2)cc1OC` it is “inactive”; for `S=C(Nc1ccc2nc(-c3ccccn3)c(-c3ccccn3)nc2c1)N1CCOCC1` it is “inactive”. The figure for `O=[N+]([O-])c1ccccc1Oc1ncccc1[N+](=O)[O-]` is 8.91 µM (active); for `O=C(N/N=C/c1c(O)ccc2ccccc12)c1ccc(Br)o1` it is “inactive”; for `CCOc1ccccc1-c1c2cc(O)c(=O)cc-2oc2cc(O)c(O)cc12` it is 11.2 µM (active). In the case of `COc1ccc(-c2c(C)c3ccc(O)c(CN4CCOCC4)c3oc2=O)cc1`, the Potency result is “inactive”. As for `N#C/C(=C(/O)COC(=O)COc1ccc(Cl)cc1)c1nc2ccccc2[nH]1`, the Potency was 39.8 µM (active). On to `N#Cc1ncc(Cc2ccccc2)nc1C#N`, for which the Potency is 39.8 µM (active). For the molecule `COc1ccccc1CCNC(=O)CCNS(=O)(=O)c1ccc(NC(C)=O)cc1`, the Potency entry was “inactive”.

Regarding `CC(=O)Nc1ccc2c(=O)n(-c3ccccc3)sc2c1`, the Potency was 25.1 µM (active).

On to `Cc1ccc(CNCc2c(C(=O)O)n(Cc3ccc(C)cc3)c3cc(C)ccc23)cc1`, for which the Potency is 22.4 µM (active). The figure for `NS(=O)(=O)c1ccc(CCN2C(=O)/C(=C\c3ccc(Cl)cc3)SC2=S)cc1` is 17.8 µM (active); for `O=C(O)c1ccc(NS(=O)(=O)c2ccc(NC(=O)c3ccccc3Cl)cc2)cc1` it is “inactive”; for `COc1ccc(/C=C/c2nc(C#N)c(N3CCCCC3)o2)cc1OC` it is “inactive”. For the molecule `O=C(O)c1cc2ccc(O)cc2oc1=O`, the Potency result is “inactive”. With `Cc1c(Br)c(C(F)(F)F)nn1CC(=O)NCc1ccco1`, the Potency result is “inactive”.

Regarding `Oc1nc2ccccc2nc1Cc1ccc(Cl)cc1`, the Potency entry was “inactive”.

On to `CCOc1ccc(C2CC(c3c(O)oc4ccccc4c3=O)=NN2c2ccccc2)cc1OC` (stereo not drawn), for which the Potency entry was “inactive”. The figure for `O=C1C(Nc2ccccc2)=C/C(=N/S(=O)(=O)c2cccs2)c2ccccc21` is 8.91 µM (active). As to `COC(=O)C1=NN(c2ccc(OC)cc2)C2C(=O)N(c3ccccc3OC)C(=O)C12` (stereo not drawn), the Potency result is “inactive”. The entry for `COc1ccc(C(=O)/C=C/c2cn(CC(O)CN3CCN(C)CC3)c3ccccc23)cc1OC` (stereo not drawn) is “inactive”; for `COc1ccc(CN(C)C(S)=Nc2ccc(Cl)cc2)cc1` it is “inactive”; for `Cc1nc2ccccc2n1/N=C/c1ccc([N+](=O)[O-])s1` it is 23.8 µM (active). In the case of `COc1ccccc1[C@H]1C(c2ccc(F)cc2)=NN(c2ccccc2)[C@@H]1CO`, the Potency result is “inactive”.
